Data reported in the supplement of paper PMC12067926.

Each compound was assayed on Bacillus 1 (Bacillus foraminis) (assay: relative growth (AUC of 72 h growth curve relative to DMSO control, dAUC) (ratio); higher = more growth (less inhibition), active = hit call of the paper). Settings: 20 µM;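 active = growth AUC significantly below the DMSO wells by Dunnett test; inactive = the rest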.
Description: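 Environmental bacterial isolates (Iceland stream sediment and Silwood Park soil) and whole stream-sediment communities were grown in LB from a 1:100 dilution with each pesticide at 20 µM (1% DMSO). A600 was read hourly for 72 h and the area under a spline-fitted growth curve (AUC) was computed. dAUC is the mean AUC of 3 biological replicates divided by the mean AUC of the DMSO controls. Significance was tested by Dunnett's test against the DMSO control.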

SMILES | relative growth
CC(C)(C)C(O)(CCc1ccc(Cl)cc1)Cn1cncn1 (stereo not given) | 0.924 (inactive)
Cc1cc(C(F)(C(F)(F)F)C(F)(F)F)ccc1NC(=O)c1cccc(I)c1C(=O)NC(C)(C)CS(C)(=O)=O | 1.16 (inactive)
CN1COCN(Cc2cnc(Cl)s2)/C1=N\[N+](=O)[O-] | 1.02 (inactive)
CC(COc1ccc(Oc2ccccc2)cc1)Oc1ccccn1 (stereo not given) | 1.07 (inactive)
CCCCc1c(C)nc(NCC)nc1OS(=O)(=O)N(C)C | 0.907 (inactive)
CC(C)(C)c1ccc(CSc2cnn(C(C)(C)C)c(=O)c2Cl)cc1 | 1.03 (inactive)
O=C(O)COc1ccc(Cl)cc1Cl | 1.09 (inactive)
CC1(C)CON(Cc2ccccc2Cl)C1=O | 1.03 (inactive)
CCCCCCCCCCCCNC(=N)N | 0.691 (active)
CC(C)N(C(=O)COc1nnc(C(F)(F)F)s1)c1ccc(F)cc1 | 0.999 (inactive)
CC1COC(Cn2cncn2)(c2ccc(Oc3ccc(Cl)cc3)cc2Cl)O1 (stereo not given) | 1.11 (inactive)
CNC(=O)c1cc(Cl)cc(C)c1NC(=O)c1cc(Br)nn1-c1ncccc1Cl | 1.01 (inactive)
N#C/N=C1\SCCN1Cc1ccc(Cl)nc1 | 1.08 (inactive)
CCCC(Cn1cncn1)c1ccc(Cl)cc1Cl (stereo not given) | 1.1 (inactive)
COC(=O)N(C(=O)N1CO[C@@]2(C(=O)OC)Cc3cc(Cl)ccc3C2=N1)c1ccc(OC(F)(F)F)cc1 | 1 (inactive)
CCOC(=O)CC(SP(=S)(OC)OC)C(=O)OCC (stereo not given) | 1.05 (inactive)
COP(=S)(OC)Oc1ccc(SC)c(C)c1 | 0.995 (inactive)
COC(=O)c1ccccc1S(=O)(=O)NC(=O)Nc1nc(C)nc(OC)n1 | 1.05 (inactive)
CNC(=O)Oc1cccc(/N=C/N(C)C)c1 | 0.983 (inactive)
CO/C=C(/C(=O)OC)c1ccccc1Oc1cc(Oc2ccccc2C#N)ncn1 | 1.03 (inactive)

SMILES | relative growth
CCNC(=O)NC(=O)/C(C#N)=N/OC | 1.04 (inactive)
CCCCC(C#N)(Cn1cncn1)c1ccc(Cl)cc1 (stereo not given) | 0.889 (inactive)
COC(=O)Nc1nc2ccccc2[nH]1 | 1.1 (inactive)
CC[C@H]1CCC[C@H](O[C@H]2CC[C@H](N(C)C)[C@@H](C)O2)[C@@H](C)C(=O)C2=C[C@@H]3[C@@H](C=C(C)[C@@H]4C[C@@H](O[C@@H]5O[C@@H](C)[C@H](OC)[C@@H](OC)[C@H]5OC)C[C@@H]34)[C@@H]2CC(=O)O1.CC[C@H]1CCC[C@H](O[C@H]2CC[C@H](N(C)C)[C@@H](C)O2)[C@@H](C)C(=O)C2=C[C@H]3[C@@H]4C[C@H](O[C@@H]5O[C@@H](C)[C@H](OC)[C@@H](OC)[C@H]5OC)C[C@H]4C=C[C@H]3C2CC(=O)O1 | 1.04 (inactive)
CCC(C)c1ccccc1OC(=O)NC (stereo not given) | 1.07 (inactive)
COc1ccc(C(=CC(=O)N2CCOCC2)c2ccc(Cl)cc2)cc1OC (mixture of isomers) | 0.924 (inactive)
OC(Cc1ccccc1Cl)(Cn1nc[nH]c1=S)C1(Cl)CC1 (stereo not given) | 0.988 (inactive)
O=C(NCCc1ncc(C(F)(F)F)cc1Cl)c1ccccc1C(F)(F)F | 0.999 (inactive)
CCc1cccc(C)c1N(C(=O)CCl)[C@@H](C)COC | 1.06 (inactive)
Fc1ccc(Oc2ccnc3cc(Cl)cc(Cl)c23)cc1 | 1.04 (inactive)
O=[N+]([O-])c1cc(C(F)(F)F)c(Cl)c([N+](=O)[O-])c1Nc1ncc(C(F)(F)F)cc1Cl | 0.0375 (active)
CC1(C)[C@H](/C=C(\Cl)C(F)(F)F)[C@@H]1C(=O)OC(C#N)c1cccc(Oc2ccccc2)c1 (stereo not given in full) | 1.05 (inactive)
O=C1C2CC=CCC2C(=O)N1SC(Cl)(Cl)Cl (stereo not given) | 0.939 (inactive)
CCOCn1c(-c2ccc(Cl)cc2)c(C#N)c(Br)c1C(F)(F)F | 1.1 (inactive)
Cc1cc(C)c(C2=C(OC(=O)CC(C)(C)C)C3(CCCC3)OC2=O)c(C)c1 | 0.993 (inactive)
CNC(=O)CSP(=S)(OC)OC | 0.911 (inactive)
Cc1nc(N(C)C)nc(OC(=O)N(C)C)c1C | 0.959 (inactive)
COP(N)(=O)SC (stereo not given) | 0.871 (inactive)
CCOc1cc(Oc2ccc(C(F)(F)F)cc2Cl)ccc1[N+](=O)[O-] | 0.956 (inactive)
CN(C)C(CSS(=O)(=O)O)CSS(=O)(=O)O | 1.07 (inactive)
